Assay results reported in PubChem BioAssay AID488857 (Sanford-Burnham Center for Chemical Genomics, 2010).
The whole screen tested about 1,400 compounds, of which about 560 (40%) were called active. So high a share suggests a set chosen from earlier hits. The list shows a part of the results. A number with no mark means an inactive call.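 The calls were made as follows: active = mean inhibition over duplicate tests at 10 µM above 50%; inactive = the rest.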

assay: ASC/caspase-1 reporter retest in S. cerevisiae at one dose, specificity check for NALP1 project (AID 488857); conditions: S. cerevisiae ASC/Caspase-1, beta-galactosidase luminescence, 24 h; at 10 µM; stronger effect = higher value

Row | Structure (SMILES) | inhibition
1 | Cc1ccc2c(c1)c1c3n2CCCNC3CCC1 (configuration not stated) | 33%
2 | CN(C)CCCN(C(=O)CCOc1ccccc1)c1nc2c(F)cccc2s1 | 56% (active)
3 | CC(C)CCN(C(=O)Nc1ccccc1)C(C)c1cccs1 (configuration not stated) | 42.2%
4 | CCCCNc1nc2ccccc2[nH]1 | 31.2%
5 | CC(C)C(C)NC(=O)COc1ccc(S(=O)(=O)N2CCOCC2)cc1[N+](=O)[O-] (configuration not stated) | 12.2%
6 | C(=C\c1nc(N2CCCCCC2)c2ccccc2n1)/c1ccccc1 | 85.2% (active)
7 | CC(=O)Nc1ccc(C(=O)CSc2nnc(Cc3ccccc3)o2)cc1 | 24.2%
8 | Nc1ccc(Oc2cccc(Oc3ccc(N)cc3)c2)cc1 | 48%
9 | COc1ccccc1OCC(=O)NCCSCc1ccc(Cl)cc1 | 64.2% (active)
10 | COC(=O)c1c(S(=O)(=O)NCc2ccccc2)sc(C(=O)O)c1C | 32.3%
11 | CN1CCc2cccc3c2[C@H]1Cc1ccc(O)c(O)c1-3 | 50.5% (active)
12 | Oc1ccccc1C1N=C(c2ccccc2)NC(c2ccccc2)=N1 | 28.9%
13 | CC(=O)c1ccc(S(=O)(=O)N2CCCC2)cc1 | 46.1%
14 | Cc1cc(N/N=C/c2ccccc2)nc(NCc2ccccc2)n1 | 68.2% (active)
15 | CCc1ccc(CC(=S)N2CCOCC2)cc1 | 51.4% (active)
16 | O=C(/C=C/c1ccc(F)cc1)NCCc1ccc2c(c1)OCCO2 | 61.6% (active)
17 | Cc1cccc(/C(N)=N/OC(=O)c2ccc3c(c2)OCO3)c1 | 55.8% (active)
18 | CC1=C(C(=O)Nc2ccc(Cl)cc2)C(c2ccncc2)C(C#N)=C(SCC(N)=O)N1 (configuration not stated) | 30.2%
19 | C#C[C@]1(O)CC[C@H]2[C@@H]3CCC4=C(CCC(=O)C4)[C@H]3CC[C@@]21C | 61.3% (active)
20 | CC(=O)c1ccc(NC(=O)/C=C/c2ccc(C)cc2)cc1 | 60.4% (active)
21 | O=C(CCN1CCc2ccccc2C(c2ccccc2)C1)c1ccc2c(c1)OCCO2 (configuration not stated) | 24.4%

Row | Structure (SMILES) | inhibition
22 | O=C(/C=C/c1c[nH]c2ccccc12)c1ccccc1 | 86.5% (active)
23 | CCOc1ccc(NC2=C(OC)C(=O)c3ccccc3C2=O)cc1 | 44.1%
24 | COc1ccc(OC)c(N/C(=N/C(=S)Nc2ccccc2)Nc2nc(C)cc(C)n2)c1 | 34.1%
25 | CCCSc1nnc(C(C)C)n1N | 26.2%
26 | C/C(=N\N(C)C)C1=C(O)c2ccccc2C1=O | 32.5%
27 | N#CC(C#N)=c1ccc2c(c1)N1C3=C(CCCC3)CC3CCCCC31N=2 (configuration not stated) | 8.35%
28 | Cc1sc2ncnc(N/N=C/c3ccccc3O)c2c1C | 58.4% (active)
29 | Cn1nc(-c2ccccc2)c(-c2nc(-c3ccc(Cl)cc3)no2)c1Cl | 33.6%
30 | N/C(Cc1ccccc1)=N\OC(=O)c1cccc2ccccc12 | 51.2% (active)
31 | CC(=O)C1=C(O)C(=O)N(CCC(=O)O)C1c1ccc(Cl)cc1Cl (configuration not stated) | 35.7%
32 | Nc1nc2ccc(Oc3ccccc3)cc2s1 | 96.2% (active)
33 | Cc1ccc(NC(=O)c2cccc(S(=O)(=O)N(C)c3ccccc3)c2)cc1S(=O)(=O)N1CCOCC1 | 36.1%
34 | COc1ccc(/C=N\NC(=O)c2cc(OCC(F)(F)F)ccc2OCC(F)(F)F)cc1 | 27.6%
35 | CCN1/C(=C/c2ccc3cc(C)ccc3[n+]2CC)Sc2ccccc21 | 100% (active)
36 | COc1ccccc1OCCCCN1CCN(c2ccccc2OC)CC1 | 21.9%
37 | c1ccc2[nH]c3cc4ncnc4cc3nc2c1 | 46.6%
38 | CCOC(=O)Nc1cccc(Nc2ccccc2)c1 | 59.8% (active)
39 | COC(=O)c1sccc1NC(=O)c1csc(C)c1 | 49%
40 | O=C1C=CC(=O)N1CCCCCCN1C(=O)C=CC1=O | 73.7% (active)
41 | CCn1c(SCC(=O)Nc2ccc3c(c2)OCO3)nnc1-c1cnccn1 | 30.1%
42 | O=C(NN1C(=O)c2cc(Br)ccc2NC1c1cc(Br)cc(Br)c1O)c1ccncc1 (configuration not stated) | 76.2% (active)

Row | Structure (SMILES) | inhibition
43 | C=CCc1cc(Cl)ccc1OCCOCCNCCOC | 50.9% (active)
44 | CN1c2ccccc2Sc2cc(N)ccc21 | 87.7% (active)
45 | Cc1cc(Cl)c(OCCCCN2CCOCC2)c(Br)c1 | 30.6%
46 | O=C(CN1CCN(c2ccccc2)CC1)Nc1ccc2c(c1)CCC2 | 21.1%
47 | COCCCNCCOc1cc(C(C)C)ccc1C | 30.4%
48 | CCOC(=O)COc1ccccc1/C=C\[N+](=O)[O-] | 101% (active)
49 | COc1ccc2[nH]c(C)c(CCNC(=S)Nc3cc(C)cc(C)c3)c2c1 | 17%
50 | NC(=O)C1(N2CCCCC2)CCN(Cc2nc(-c3cccs3)no2)CC1 | 24.1%
51 | CCN(CC)CCCOc1ccc(Cl)c(Cl)c1 | 39.4%
52 | COC(=O)N/N=C/c1ccc(OC(=O)c2ccco2)c(OC)c1 | 30.8%
53 | COc1cc(C=O)ccc1Oc1nnnn1-c1ccccc1 | 52.9% (active)
54 | CNc1nc(SCc2ccccc2Cl)nc2c1CCCC2 | 97.2% (active)
55 | CCc1cccc2c(C(=O)COC(=O)c3ccccc3)c[nH]c12 | 43.6%
56 | CCOC(=O)c1nn(-c2ccc(C)cc2)cc1C(=O)c1ccccc1 | 64.8% (active)
57 | O=[N+]([O-])c1ccc(N2CCN(c3ccc(Cl)nn3)CC2)c(Cl)c1 | 47.7%
58 | CCCCCCCCCCCCCCCCn1cc[n+](C)c1 | 89.7% (active)
59 | O=c1sc(Nc2ccccc2)nc2ccsc12 | 77.2% (active)
60 | Cc1c(NC(=O)c2cc3c(s2)-c2ccccc2OC3)cccc1[N+](=O)[O-] | 72% (active)
61 | CC(=O)Nc1ccc2nc(CN3CCC(CO)(CCc4ccccc4)CC3)ccc2c1 | 36.4%
62 | CCOc1ccccc1N/C=C(\C#N)c1nc2ccccc2n1C | 26.1%
